Assay [1] is described as follows: cAMP Responsive Elements (CRE) small molecule antagonists, cell-based qHTS assay: qHTS cell viability counter screen (AID 2060913). Further: nearly all actives have a fitted effect of over 40% in size. The conditions noted are these: CRE-bla HEK293T viability, CellTiter-Glo luminescence, 5 h; series mostly up to 92.4 µM. In a few lines: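 Steps: cells plated and held 18 hrs at 37 C/5% CO2; compounds and NKH477 (0.25 uM final) added; 3 hrs incubation; reporter substrate read; CellTiter-Glo added to measure cytotoxicity by luminescence.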
(In general: qHTS replaces the single test concentration by a dilution series.)

Assay [2] can be described thus: cAMP Responsive Elements (CRE) small molecule agonists, cell-based qHTS assay: qHTS cell viability counter screen (AID 2060914). Further: nearly all actives have a fitted effect of over 50% in size. The conditions noted are these: CRE-bla HEK293T viability, CellTiter-Glo luminescence, 5 h; series mostly up to 92.4 µM. In a few lines:
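CRE-bla HEK 293T cells, plated 18 h at 37 °C, were exposed to compounds for 3 h at 37 °C/5% CO2. Viability was then measured in the same wells by CellTiter-Glo luminescence after 30 min at room temperature.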

Records with an inconclusive call do not appear. Where a call stands in place of a potency, no number is given. Active and inactive are the calls of the source. The call rests on the fitted dose curve; in most records, active means well fitted cell-killing curve with a large enough effect in the repeat runs; inconclusive means weak or mixed curves, or effect the other way; inactive means flat fitted curve, though single readings scatter.

As for `CC(C)Cc1ccc(C(C)C(=O)O)cc1` (stereo unspecified), the Potency result in assay [1] and in assay [2] was “inactive” each time.
In the case of `CCC(OCCCOC)OC(C)=O` (stereo unspecified), the Potency result in assay [1] and in assay [2] was “inactive” in each case.
Turning to `CC(C)NCC(O)c1ccc(O)c(O)c1` (stereo unspecified), the Potency entry in assay [1] and in assay [2] was “inactive” each time.

The values are drawn from PubChem BioAssay (Tox21).
